Laboratory results as given in PubChem BioAssay AID1159580 (chemical genetic matrix, 2015).
“And” between values parts separate entries of the source, which are not always exact repeats. Equal entries are not always repeated. About 2,000 (36%) of roughly 5,500 compounds were called active. Roughly 18% stayed inconclusive and do not appear here. Cut-off read from the data, not from the text of the source: active = normalized growth mostly below about 0.91 (no sharp cut-off); inconclusive = no clear call, values can overlap the other calls; inactive = mostly above about 0.92. The list shows a part of the results.

Assay: chemical genetic growth profiling, strain panel (AID 1159580);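 note: tested at 20 µM; growth read once vehicle control cultures reached saturation at 30 °C; 1 = growth at the plate median or of vehicle wells; lower values mean less growth of the strain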
Settings: growth OD

Measured: normalized growth

O=C(O)CCCCCCCC(=O)O
inactive: S. cerevisiae deletion strains, locus YKL009W, strain mrt4, stronger effect = lower value 0.937 | S. cerevisiae deletion strains, locus YKL068W, stronger effect = lower value 1.01 | S. cerevisiae deletion strains, locus YKL085W, strain MDH1 (second series), stronger effect = lower value 1 | S. cerevisiae deletion strains, locus YKL085W, strain MDH1, stronger effect = lower value 1 | S. cerevisiae deletion strains, locus YKL160W, strain elf1, stronger effect = lower value 1.04 | S. cerevisiae deletion strains, locus YKL190W, strain CNB1, stronger effect = lower value 0.992 | S. cerevisiae deletion strains, locus YKR001C, strain vps1, stronger effect = lower value 0.981 | S. cerevisiae deletion strains, locus YKR026C, strain gcn3, stronger effect = lower value 1.01 | S. cerevisiae deletion strains, locus YKR091W, strain srl3, stronger effect = lower value 0.996 | S. cerevisiae deletion strains, locus YLL001W, strain dnm1, stronger effect = lower value 1.02 | S. cerevisiae deletion strains, locus YLL026W, stronger effect = lower value 0.995 | S. cerevisiae deletion strains, locus YLL041C, strain sdh2, stronger effect = lower value 0.993 | S. cerevisiae deletion strains, locus YLR027C, strain aat2, stronger effect = lower value 1.01 | S. cerevisiae deletion strains, locus YLR039C, strain RIC1, stronger effect = lower value 0.999 | S. cerevisiae deletion strains, locus YLR058C, strain SHM2, stronger effect = lower value 0.978 | S. cerevisiae deletion strains, locus YLR102C, strain apc9, stronger effect = lower value 0.99 | S. cerevisiae deletion strains, locus YLR113W, strain HOG1, stronger effect = lower value 0.966 | S. cerevisiae deletion strains, locus YLR221C, strain rsa3, stronger effect = lower value 1.01 | S. cerevisiae deletion strains, locus YLR258W, strain gsy2, stronger effect = lower value 1.02 | S. cerevisiae deletion strains, locus YLR262C, strain YPT6 (second series), stronger effect = lower value 0.981 | S. cerevisiae deletion strains, locus YLR262C, strain YPT6, stronger effect = lower value 0.949 | S. cerevisiae deletion strains, locus YLR268W, strain sec22, stronger effect = lower value 1.01 | S. cerevisiae deletion strains, locus YLR320W, strain mms22, stronger effect = lower value 1 | S. cerevisiae deletion strains, locus YLR330W, strain CHS5, stronger effect = lower value 0.995 | S. cerevisiae deletion strains, locus YLR342W, strain FKS1 (second series), stronger effect = lower value 1.03 | S. cerevisiae deletion strains, locus YLR342W, strain FKS1, stronger effect = lower value 1.01 | S. cerevisiae deletion strains, locus YLR357W, strain rsc2, stronger effect = lower value 1.05 | S. cerevisiae deletion strains, locus YLR370C, strain arc18, stronger effect = lower value 1.01 | S. cerevisiae deletion strains, locus YLR371W, strain rom2, stronger effect = lower value 0.991 | S. cerevisiae deletion strains, locus YLR384C, strain iki3, stronger effect = lower value 0.994 | S. cerevisiae deletion strains, locus YLR418C, strain cdc73, stronger effect = lower value 1.02 | S. cerevisiae deletion strains, locus YML016C, strain PPZ1, stronger effect = lower value 0.991 | S. cerevisiae deletion strains, locus YML032C, strain rad52, stronger effect = lower value 0.972 | S. cerevisiae deletion strains, locus YML120C, strain ndi1, stronger effect = lower value 1 | S. cerevisiae deletion strains, locus YML124C, strain tub3, stronger effect = lower value 0.991 | S. cerevisiae deletion strains, locus YMR058W, strain fet3, stronger effect = lower value 1.01 | S. cerevisiae deletion strains, locus YMR078C, strain ctf18, stronger effect = lower value 0.983 | S. cerevisiae deletion strains, locus YMR125W, strain sto1, stronger effect = lower value 1.03 | S. cerevisiae deletion strains, locus YMR129W, stronger effect = lower value 1.01 | S. cerevisiae deletion strains, locus YMR205C, strain PFK2, stronger effect = lower value 1.02 | S. cerevisiae deletion strains, locus YMR223W, strain ubp8, stronger effect = lower value 1 | S. cerevisiae deletion strains, locus YMR231W, strain pep5, stronger effect = lower value 1.01 | S. cerevisiae deletion strains, locus YMR263W, strain SAP30, stronger effect = lower value 0.984 and 1.01 | S. cerevisiae deletion strains, locus YMR307W, strain GAS1, stronger effect = lower value 1.12 | S. cerevisiae deletion strains, locus YNL067W, strain RPL9B, stronger effect = lower value 0.996 | S. cerevisiae deletion strains, locus YNL071W, strain lat1, stronger effect = lower value 1 | S. cerevisiae deletion strains, locus YNL128W, strain TEP1, stronger effect = lower value 0.976 | S. cerevisiae deletion strains, locus YNL153C, strain GIM3, stronger effect = lower value 0.986 and 1.02 | S. cerevisiae deletion strains, locus YNL175C, strain NOP13, stronger effect = lower value 1.01 | S. cerevisiae deletion strains, locus YNL183C, strain NPR1, stronger effect = lower value 0.945 | S. cerevisiae deletion strains, locus YNL197C, strain WHI3, stronger effect = lower value 1.01 | S. cerevisiae deletion strains, locus YNL209W, strain ssb2, stronger effect = lower value 1 | S. cerevisiae deletion strains, locus YNL224C, strain SQS1, stronger effect = lower value 1 | S. cerevisiae deletion strains, locus YNL233W, strain BNI4, stronger effect = lower value 0.994 | S. cerevisiae deletion strains, locus YNL248C, strain rpa49, stronger effect = lower value 1.04 | S. cerevisiae deletion strains, locus YNL250W, strain rad50, stronger effect = lower value 0.988 | S. cerevisiae deletion strains, locus YNL271C, strain bni1, stronger effect = lower value 0.992 | S. cerevisiae deletion strains, locus YNL298W, strain CLA4, stronger effect = lower value 0.926 | S. cerevisiae deletion strains, locus YNL307C, strain MCK1, stronger effect = lower value 0.992 | S. cerevisiae deletion strains, locus YNL322C, strain KRE1 (second series), stronger effect = lower value 1.04 | S. cerevisiae deletion strains, locus YNL322C, strain KRE1, stronger effect = lower value 0.992 | S. cerevisiae deletion strains, locus YNR049C, strain mso1, stronger effect = lower value 1.01 | S. cerevisiae deletion strains, locus YNR052C, strain pop2, stronger effect = lower value 0.974 | S. cerevisiae deletion strains, locus YOL006C, strain TOP1, stronger effect = lower value 1.02 | S. cerevisiae deletion strains, locus YOL012C, strain htz1 0.954 | S. cerevisiae deletion strains, locus YOL147C, strain pex11, stronger effect = lower value 1 | S. cerevisiae deletion strains, locus YOR001W, strain rrp6, stronger effect = lower value 1 | S. cerevisiae deletion strains, locus YOR061W, strain CKA2, stronger effect = lower value 0.973 | S. cerevisiae deletion strains, locus YOR069W, strain VPS5, stronger effect = lower value 0.998 | S. cerevisiae deletion strains, locus YOR070C, strain gyp1, stronger effect = lower value 1.02 | S. cerevisiae deletion strains, locus YOR080W, strain dia2, stronger effect = lower value 1.01 | S. cerevisiae deletion strains, locus YOR083W, strain WHI5 (second series), stronger effect = lower value 1.02 | S. cerevisiae deletion strains, locus YOR083W, strain WHI5, stronger effect = lower value 1 | S. cerevisiae deletion strains, locus YOR106W, strain vam3, stronger effect = lower value 1.03 | S. cerevisiae deletion strains, locus YOR136W, strain idh2, stronger effect = lower value 0.962 | S. cerevisiae deletion strains, locus YOR144C, strain elg1, stronger effect = lower value 0.993 | S. cerevisiae deletion strains, locus YOR184W, strain ser1, stronger effect = lower value 0.988 | S. cerevisiae deletion strains, locus YOR231W, strain MKK1, stronger effect = lower value 0.973 | S. cerevisiae deletion strains, locus YOR265W, strain rbl2, stronger effect = lower value 1.01 | S. cerevisiae deletion strains, locus YOR270C, strain vph1, stronger effect = lower value 1.1 | S. cerevisiae deletion strains, locus YOR290C, strain snf2, stronger effect = lower value 1.04 | S. cerevisiae deletion strains, locus YOR316C, strain cot1, stronger effect = lower value 0.985 | S. cerevisiae deletion strains, locus YPL051W, strain arl3, stronger effect = lower value 1.02 | S. cerevisiae deletion strains, locus YPL055C, strain LGE1, stronger effect = lower value 0.957 | S. cerevisiae deletion strains, locus YPL078C, strain atp4, stronger effect = lower value 1.03 | S. cerevisiae deletion strains, locus YPL106C, strain sse1, stronger effect = lower value 0.996 | S. cerevisiae deletion strains, locus YPL240C, strain hsp82, stronger effect = lower value 1.01 | S. cerevisiae deletion strains, locus YPL241C, strain CIN2, stronger effect = lower value 0.997 and 1.01 | S. cerevisiae deletion strains, locus YPL256C, strain CLN2, stronger effect = lower value 0.988 | S. cerevisiae deletion strains, locus YPR119W, strain clb2, stronger effect = lower value 0.987 | S. cerevisiae deletion strains, locus YPR141C, strain kar3, stronger effect = lower value 1 | S. cerevisiae deletion strains, locus YPR163C, strain tif3, stronger effect = lower value 0.987 | S. cerevisiae deletion strains, locus YPR167C, strain met16, stronger effect = lower value 0.99 | S. cerevisiae deletion strains, strain wtn01, stronger effect = lower value 0.983 | S. cerevisiae strains, strain wild type, stronger effect = lower value 0.999
